Results with a measured potency or affinity are listed apart. The source made the active and inactive calls.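 Rule for the calls: active = cell-killing compounds whose fitted half-effect concentration is at most twice their highest valid dose; inconclusive = flat curve with 30 to 70% signal loss, or poor fit; inactive = the rest.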

This assay is described as follows: cytotoxicity in A549 cells, dose response, cytotoxicity control, cell-based, CellTiter-Glo luminescence, cherry-pick (AID 743484). The following applies: A549 viability, CellTiter-Glo ATP luminescence, 72 h; series mostly up to 26 µM.
On to `COc1ccc(-n2cc(-c3ccccc3)c3c(N4CCOCC4)ncnc32)cc1`, for which the compound was called inactive.
For the compound `COc1cccc(C(=O)Nc2cc(C)nn2-c2ccccc2)c1OC`, the compound was classed as inactive.
With `COC(=O)c1c(NC(=O)CCC(=O)O)sc(Cc2ccccc2)c1C`, the compound was classed as inactive.
As for `COc1ccc2[nH]c3c(=O)n(CCCCC(=O)NCCC(C)C)c(=S)[nH]c3c2c1`, the result was inactive.
With `C[C@@H]1CCCCO[C@H](CN(C)C(=O)CCCN(C)C)[C@H](C)CN([C@@H](C)CO)C(=O)c2cc(NC(=O)Nc3cccc4ccccc34)ccc2O1`, the compound was called inactive.
The value for `COc1ccc(Cn2c(-c3ccc(Cl)cc3)c[n+]3ccccc23)cc1` was “inactive”; that for `Cc1noc(C)c1NC(=O)Nc1ccc2c(c1)C(=O)N([C@H](C)CO)C[C@@H](C)[C@@H](CN(C)C(=O)Nc1ccc3c(c1)OCO3)OCCCC[C@@H](C)O2` was “inactive”.
On to `Cc1c(C(=O)O)sc2nc(CSc3ncc(C(F)(F)F)cc3Cl)[nH]c(=O)c12`, for which the outcome was inactive.
Turning to `COc1ccc(Nc2oc(-c3ccco3)nc2S(=O)(=O)c2ccc(F)cc2)cc1`, the outcome was inactive.
With `Cc1cc(C)c(OCCNC(=O)c2ccccc2Sc2ccccc2C#N)c(C)c1`, the compound was classed as inactive.
Consider `CC[C@H]1OC(=O)[C@H](C)[C@@H](O[C@H]2C[C@@](C)(OC)[C@@H](O)[C@H](C)O2)[C@H](C)[C@@H](O[C@@H]2O[C@H](C)C[C@H](N(C)C)[C@H]2O)[C@](C)(O)C[C@@H](C)[C@@H]2N[C@@H](COCCOC)O[C@H]([C@H]2C)[C@]1(C)O`, for which the call was inactive.
In the case of `Cc1[nH]c(=S)sc1Cc1ccc(Cl)c(Cl)c1` it was “inactive”.
In the case of `C[C@@H]1CCCCO[C@H](CN(C)CC2CC2)[C@H](C)CN([C@@H](C)CO)C(=O)c2cc(NC(=O)Nc3cccc4ccccc34)ccc2O1`, the compound was called inactive.
With `CCOC(=O)c1c(NC(=O)Cc2cccs2)sc(C)c1C`, the result was inactive.
As for `Cc1ccc(S(=O)(=O)N2CC[C@H]3[C@H](CO)Nc4ccc(Br)cc4[C@H]32)cc1`, the compound was called inactive.
On to `CCOc1ccccc1NC(=O)c1ccc2ccccc2c1`, for which the outcome was inactive.
The value for `CCn1c(-c2cc(-c3ccc(OC(C)C)cc3)nc3ccccc23)n[nH]c1=S` was “inactive”.
In the case of `Cc1ccc(C)c(NC(=O)CSc2nc3nc(-c4cccs4)cc(C(F)(F)F)c3c(=O)[nH]2)c1` it was “inactive”.
For the compound `O=C(O)c1cc([N+](=O)[O-])ccc1NCc1ccccc1`, the call was inactive.

The record behind these values is PubChem BioAssay AID743484 (Broad Institute, 2014).
